# Test results: paper PMC5540273 (PLoS ONE, 2017)
# Where “and” joins values, the source holds several entries; their conditions need not be identical. Identical values can stand only once. Like-named read-outs stand apart in the source and are kept apart here.
# Columns and labels:
# GRK1 = conditions: concentration: 1 μM, replicates: in singlicate, n = 1
# GRK2 = tested on: T1, GRK2; conditions: concentration: 1 μM, replicates: in singlicate; n = 1
# T1 construct: gene ADRBK1
# GRK3 = tested on: T2, GRK3; conditions: concentration: 1 μM, replicates: in singlicate, n = 1
# T2 construct: gene ADRBK2
# GRK4 = conditions: concentration: 1 μM, replicates: in singlicate, n = 1
# GRK7 = conditions: concentration: 1 μM, replicates: in singlicate; n = 1
# GSK3A = conditions: concentration: 1 μM, replicates: in singlicate, n = 1
# GSK3B = conditions: concentration: 1 μM, replicates: in singlicate, n = 1
# HASPIN = tested on: T3, HASPIN; conditions: concentration: 1 μM, replicates: in singlicate, n = 1
# T3 construct: gene GSG2
# HCK = conditions: concentration: 1 μM, replicates: in singlicate, n = 1
# HIPK1 = conditions: concentration: 1 μM, replicates: in singlicate, n = 1
# HIPK2 = conditions: concentration: 1 μM, replicates: in singlicate, n = 1
# HIPK3 = conditions: concentration: 1 μM, replicates: in singlicate, n = 1
# HIPK4 = conditions: concentration: 1 μM, replicates: in singlicate, n = 1
# HPK1 = conditions: concentration: 1 μM, replicates: in singlicate, n = 1
# HUNK = conditions: concentration: 1 μM, replicates: in singlicate, n = 1
# ICK = conditions: concentration: 1 μM, replicates: in singlicate, n = 1
# IGF1R = conditions: concentration: 1 μM, replicates: in singlicate; n = 1
# IKK-alpha = tested on: T4, IKK-alpha; conditions: concentration: 1 μM, replicates: in singlicate, n = 1
# T4 construct: gene CHUK
# IKK-beta = tested on: T5, IKK-beta; conditions: concentration: 1 μM, replicates: in singlicate; n = 1
# T5 construct: gene IKBKB
# IKK-epsilon = tested on: T6, IKK-epsilon; conditions: concentration: 1 μM, replicates: in singlicate, n = 1
# T6 construct: gene IKBKE
# 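Note: KINOMEscan kinase panel screen.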
structure (smiles),measurement,setting,value
COc1ccc(-c2nc3n(c2-c2ccncc2)CCC3)cc1 [SKF-104493],%Inh,GRK1; 1 µM,11% and 12%
same,%Inh,GRK2,0%
same,%Inh,GRK3; 1 µM,5% and 0%
same,%Inh,GRK4; 1 µM,27% and 2%
same,%Inh,GRK7,0%
same,%Inh,GSK3A; 1 µM,0% and 17%
same,%Inh,GSK3B; 1 µM,27% and 1%
same,%Inh,HASPIN; 1 µM,28% and 0%
same,%Inh,HCK; 1 µM,10% and 0%
same,%Inh,HIPK1; 1 µM,8% and 0%
same,%Inh,HIPK2; 1 µM,11% and 0%
same,%Inh,HIPK3; 1 µM,0% and 17%
same,%Inh,HIPK4; 1 µM,2% and 0%
same,%Inh,HPK1; 1 µM,17% and 0%
same,%Inh,HUNK; 1 µM,35% and 0%
same,%Inh,ICK; 1 µM,32% and 10%
same,%Inh,IGF1R,0%
same,%Inh,IKK-alpha; 1 µM,1% and 0%
same,%Inh,IKK-beta,0%
same,%Inh,IKK-epsilon; 1 µM,0% and 20%
Cn1cc(-c2ccc3c(c2)CCN3C(=O)Cc2cccc(C(F)(F)F)c2)c2c(N)ncnc21 [GSK2606414],%Inh,GRK1,5%
same,%Inh,GRK2,4%
same,%Inh,GRK3,0%
same,%Inh,GRK4,100%
same,%Inh,GRK7,0%
same,%Inh,GSK3A,0%
same,%Inh,GSK3B,0%
same,%Inh,HASPIN,0%
same,%Inh,HCK,0%
same,%Inh,HIPK1,0%
same,%Inh,HIPK2,0%
same,%Inh,HIPK3,16%
same,%Inh,HIPK4,0%
same,%Inh,HPK1,6%
same,%Inh,HUNK,0%
same,%Inh,ICK,4%
same,%Inh,IGF1R,0%
same,%Inh,IKK-alpha,13%
same,%Inh,IKK-beta,7%
same,%Inh,IKK-epsilon,4%
CN1CCC(n2cnc(-c3ccc(F)cc3)c2-c2ccnc(NC3CCNCC3)n2)CC1 [SB-229482],%Inh,GRK1,11%
same,%Inh,GRK2,33%
same,%Inh,GRK3,1%
same,%Inh,GRK4,26%
same,%Inh,GRK7,29%
same,%Inh,GSK3A,0%
same,%Inh,GSK3B,17%
same,%Inh,HASPIN,16%
same,%Inh,HCK,3%
same,%Inh,HIPK1,32%
same,%Inh,HIPK2,45%
same,%Inh,HIPK3,0%
same,%Inh,HIPK4,0%
same,%Inh,HPK1,27%
same,%Inh,HUNK,0%
same,%Inh,ICK,45%
same,%Inh,IGF1R,0%
same,%Inh,IKK-alpha,0%
same,%Inh,IKK-beta,0%
same,%Inh,IKK-epsilon,0%
Cl.O=S(=O)(c1cccc(F)c1)c1ccc(Nc2ncnc3cc(Br)sc23)cc1Cl [GSK306886],%Inh,GRK1,4%
same,%Inh,GRK2,0%
same,%Inh,GRK3,0%
same,%Inh,GRK4,0%
same,%Inh,GRK7,0%
same,%Inh,GSK3A,21%
same,%Inh,GSK3B,31%
same,%Inh,HASPIN,0%
same,%Inh,HCK,0%
same,%Inh,HIPK1,0%
same,%Inh,HIPK2,0%
same,%Inh,HIPK3,23%
same,%Inh,HIPK4,0%
same,%Inh,HPK1,29%
same,%Inh,HUNK,57%
same,%Inh,ICK,0%
same,%Inh,IGF1R,0%
same,%Inh,IKK-alpha,0%
same,%Inh,IKK-beta,41%
same,%Inh,IKK-epsilon,0%
OCCOCCn1ccc2ncnc(Nc3ccc(Oc4cccc(Cl)c4)c(Cl)c3)c21,%Inh,GRK1,9%
same,%Inh,GRK2,0%
same,%Inh,GRK3,0%
same,%Inh,GRK4,0%
same,%Inh,GRK7,0%
same,%Inh,GSK3A,9%
same,%Inh,GSK3B,0%
same,%Inh,HASPIN,0%
same,%Inh,HCK,9%
same,%Inh,HIPK1,16%
same,%Inh,HIPK2,0%
same,%Inh,HIPK3,0%
same,%Inh,HIPK4,0%
same,%Inh,HPK1,0%
same,%Inh,HUNK,7%
same,%Inh,ICK,0%
same,%Inh,IGF1R,0%
same,%Inh,IKK-alpha,0%
same,%Inh,IKK-beta,0%
same,%Inh,IKK-epsilon,0%
FC(F)(F)c1ccc(-c2cc(-c3c[nH]nc3-c3ccccn3)ccn2)cc1 [GW599550],%Inh,GRK1,0%
same,%Inh,GRK2,0%
same,%Inh,GRK3,33%
same,%Inh,GRK4,14%
same,%Inh,GRK7,4%
same,%Inh,GSK3A,19%
same,%Inh,GSK3B,0%
same,%Inh,HASPIN,14%
same,%Inh,HCK,0%
same,%Inh,HIPK1,0%
same,%Inh,HIPK2,0%
same,%Inh,HIPK3,21%
same,%Inh,HIPK4,0%
same,%Inh,HPK1,26%
same,%Inh,HUNK,0%
same,%Inh,ICK,0%
same,%Inh,IGF1R,28%
same,%Inh,IKK-alpha,0%
same,%Inh,IKK-beta,0%
same,%Inh,IKK-epsilon,47%
Fc1cccc(COc2ccc(Nc3ncnc4nn5ccccc5c34)cc2Cl)c1 [GW689066],%Inh,GRK1,0%
same,%Inh,GRK2,0%
same,%Inh,GRK3,30%
same,%Inh,GRK4,0%
same,%Inh,GRK7,0%
same,%Inh,GSK3A,0%
same,%Inh,GSK3B,0%
same,%Inh,HASPIN,63%
same,%Inh,HCK,0%
same,%Inh,HIPK1,0%
same,%Inh,HIPK2,0%
same,%Inh,HIPK3,0%
same,%Inh,HIPK4,0%
same,%Inh,HPK1,22%
same,%Inh,HUNK,28%
same,%Inh,ICK,0%
same,%Inh,IGF1R,0%
same,%Inh,IKK-alpha,11%
same,%Inh,IKK-beta,0%
same,%Inh,IKK-epsilon,0%
